# Reference: PubChem BioAssay (NCATS)
# Records with an inconclusive call do not appear. Activity calls are given as the source filed them. Unless noted, calls come from the whole dose curve; as a rule, active = well fitted curve in the direction sought with a large enough effect; inconclusive = small, poorly fitted or top-dose-only effect, or another doubt; inactive = no such curve, though single readings can be large; an effect the other way counts as inactive or inconclusive.
# Legend:
# [1] = Confirmation and Secondary Assay for Modulators of Hemoglobin Beta Chain Splicing at IVS2 654 locus (AID 910);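 note: HeLa cells stably carrying EGFP split by mutant beta-globin IVS2-654 intron; % of control where 0% means no effect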
# Method in brief: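 HeLa cells stably expressing EGFP interrupted by β-globin IVS2-654 intron, seeded overnight in Opti-MEM/2% FCS, then treated 2 days at 37 °C. Restored splicing read as total peak GFP intensity per well by laser scanning cytometry (488 nm excitation, 500–520 nm emission); 500 nM antisense PNA as control.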
# [2] = Confirmation and Secondary Assay for Modulators of Hemoglobin Beta Chain Splicing at IVS2 705 locus (AID 930);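 note: HeLa cells stably expressing the EGFP-705 splicing reporter; GFP fluorescence per well restored by corrected splicing of the IVS2-705 intron in EGFP; % of control where 0% means no effect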
# Method in brief: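 Fluorescence gain (488 nm laser, 500-520 nm PMT) reflects restored correct splicing of a mutant IVS2-705 intron inside EGFP in stably transfected HeLa cells after 2-day compound treatment.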
# [3] = qHTS Assay for Lipid Storage Modulators (AID 1519; calls by dose curve); settings: Drosophila S3 cells, BODIPY lipid droplet/cell ratio, laser cytometry, cells loaded with oleic acid; for activity change, negative = inhibition: at 57.5 µM (top of the series)
# Method in brief: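 Cells seeded at 5,000 per well were treated with compounds over a concentration series and loaded with oleic acid (400 uM, as added). Lipid droplet fluorescence (488 nm excitation, 500-530 nm channel) was read by laser-scanning cytometry and normalized to 20 uM Triacsin C.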
# [4] = molecular target: Rap guanine nucleotide exchange factor 3 (Homo sapiens) (UniProt O95398); experiment: Confirmatory qHTS for agonist of cAMP-regulated guanine nucleotide exchange factor 3 (EPAC1) (AID 1645881);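 note: EPAC1 catalysed release of BODIPY-GDP from Rap1B seen as fluorescence loss; 100% = effect of cAMP agonist control; nearly all actives have a fitted effect of over 75% in size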
# [5] = molecular target: Lysosomal acid glucosylceramidase (Homo sapiens) (UniProt P04062); experiment: Glucocerebrosidase-p2 (AID 348; in the data active = potency below about 10 µM; note: potency is the fitted concentration of half-maximal effect); settings: purified GBA, blue fluorogenic substrate, 40 min
# Method in brief: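 Compounds titrated from 0.6 nM upwards against 0.2 nM enzyme in pH 5.9 citric acid/KH2PO4, taurocholate, tween-20; blue fluorogenic substrate 80 uM, 40 min room temperature, stopped and read Ex 365/Em 440 for AC50.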
# [6] = AP1 Signaling Pathway (AID 357; active = well fitted curve in either direction with a large enough effect, not every such curve was filed as active; note: % is set by controls: 0 for no effect and ±100 for the full control effect); settings: ME-180 AP-1-bla reporter, EGF-induced, beta-lactamase ratio, 5 h; at 7.69 µM (top of the series) unless noted
# Method in brief: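 AP-1-bla ME-180 cells with beta-lactamase reporter under AP-1 response element, stimulated with EC50 EGF; compounds titrated, 5 hours at 37 degrees Celsius. CCF4 read at 460/530 nm ratio; positive and negative modulators judged by AC50.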
# [7] = molecular target: Cytochrome P450 1A2 (Homo sapiens) (UniProt P05177); experiment: p450-cyp1a2 (AID 410; calls by dose curve; note: potency is the fitted concentration of half-maximal effect;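 for activity change, negative = inhibition: -100% = full effect of reference inhibitor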)
# Method in brief: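 Inhibition was calculated relative to 57 uM furafylline (full inhibition). The reaction used human CYP1A2 at 20nM with Luciferin-ME at its Km, 100uM, driven by an NADPH-regenerating system for 60 min at room temperature.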
# [8] = NFAT Signaling Pathway (AID 444; active = well fitted curve in either direction with a large enough effect, not every such curve was filed as active;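 note: carbachol stimulus at about its EC50 of 1 µM final; % is set by controls: 0 for no effect and ±100 for the full control effect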); settings: Jurkat NFAT-bla M1, carbachol, beta-lactamase ratio, 5 h; at 7.69 µM (top of the series) unless noted
# Method in brief: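 Jurkat cells with NFAT-driven β-lactamase reporter and co-expressed M1 receptor, stimulated with carbachol (final 1 uM, ~EC50), compound titration, 5 h at 37 °C. CCF4 loaded 1 h at RT; 460/530 nm ratio gave %activity and AC50.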
# [9] = Stat Signaling Pathway (AID 446; active = well fitted curve in either direction with a large enough effect, not every such curve was filed as active;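 note: ME-180 cervical cancer cells given 40 pM IL-6 alongside compound; SIE-controlled beta-lactamase reporter measured as 460/530 nm FRET emission ratio; % is set by controls: 0 for no effect and ±100 for the full control effect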); settings: ME-180 (cervical carcinoma) SIE beta-lactamase reporter, IL-6 stimulated, 5 h; at 7.69 µM (top of the series) unless noted
# Method in brief: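 IL-6/STAT signaling read in ME-180 cells via an SIE beta-lactamase reporter. Stimulus was 40 pM IL-6 (its AC50) for 5 hrs, so both activation and inhibition register.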
# [10] = molecular target: Glucocorticoid receptor (Homo sapiens) (UniProt P04150); experiment: GR-GFP Redistribution (AID 450;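 active = compounds whose dose series gives a full or clear partial fitted curve of increased nuclear translocation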; note: potency is the fitted concentration of half-maximal effect); settings: U2OS GR-GFP nuclear translocation, laser cytometry, 2 h
# [11] = molecular target: Glucocorticoid receptor (Homo sapiens) (UniProt P04150); experiment: GR-EFC Redistribution (AID 451; calls by dose curve; note: potency is the fitted concentration of half-maximal effect); settings: CHO-K1 GR-EFC translocation, beta-gal luminescence, 2 h
# Method in brief: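 CHO-K1 cells expressing nuclear EA and GR-ED fragments of b-gal; compounds titrated up to 46 uM final, 2 h at 37 C. GR nuclear translocation read as complemented b-gal luminescence after 1 h RT detection.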
# [12] = molecular target: Mitogen-activated protein kinase 10 (Mus musculus) (UniProt Q61831); experiment: JNK3 AlphaScreen Assay (AID 530; active = well fitted curve in either direction with a large enough effect, not every such curve was filed as active;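 note: kinase came from lysate of stimulated human HepG2 cells; signal reports phosphorylation of biotinylated GST-cJun 1-79 at Ser73 with 10 µM ATP; % is set by controls: 0 for no effect and ±100 for the full control effect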)
# Method in brief: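 qHTS format: compounds tested as titrations against IL-1beta/TNF-alpha-activated HepG2 lysate JNK3 with biotin-GST-cJun substrate and 10 uM ATP at room temperature. Loss of anti-phospho-cJun AlphaScreen signal indicates inhibition.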
# [13] = molecular target: 3',5'-cyclic-AMP phosphodiesterase 4B (Homo sapiens) (UniProt Q07343); experiment: qHTS Assay for Inhibitors of PDE-IV (AID 607; active = well fitted activation curve with a large enough effect in the main read-out, with a control signal flat, not every such curve was filed as active; note: % of control where 0% means no effect)
# Method in brief: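 Live HEK293 cells with a modified cyclic nucleotide-gated (CNG) channel report intracellular cAMP via membrane-potential dye fluorescence (ex 535/em 590 nm). Endogenous PDE-IV was targeted. Compounds were tested at up to 22.9 uM final; RO 20-1724 100 uM served as control.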
# [14] = molecular target: Cytochrome P450 3A4 (Homo sapiens) (UniProt P08684); experiment: qHTS Assay for Inhibitors and Substrates of Cytochrome P450 3A4 (AID 884); note: nearly all actives have a fitted effect of over 50% in size; note: potency is the fitted concentration of half-maximal effect
# Method in brief: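 20 nM human CYP3A4 with 25 uM Luciferin-PPXE (at KM) in 200 mM KPO4, preincubated 10 min with compound; NADPH regeneration started a 60 min RT reaction. Luciferin detected by luminescence, normalized to 57 uM ketoconazole as full inhibition.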
# [15] = molecular target: Dual specificity protein kinase CLK4 (Homo sapiens) (UniProt Q9HAZ1); experiment: qHTS Assay for Inhibitors of CDC-like Kinase 4 (Kinase-Glo Assay) (AID 1770); note: % is set by controls: 0 for no effect and ±100 for the full control effect; nearly all actives have a fitted effect of over 65% in size
# Method in brief: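 Clk4 25 nM, RS peptide 100 uM, ATP 1 uM, pH 7.5 Tris, 10 mM MgCl2, 2.5 mM DTT; 4.5 h RT; ATP depletion read by Kinase-Glo luminescence.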
# [16] = molecular target: Dual specificity protein kinase CLK4 (Homo sapiens) (UniProt Q9HAZ1); experiment: qHTS Assay for Inhibitors of CDC-like Kinase 4 (ADP-Glo Assay) (AID 1771); note: % is set by controls: 0 for no effect and ±100 for the full control effect; nearly all actives have a fitted effect of over 70% in size
# Method in brief: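 Kinase reaction: Clk4 at 25 nM, RS repeat peptide substrate at 100 uM, ATP at 1 uM, 1 hr, room temperature. Product ADP detected as luciferase signal via ADP-Glo.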
# [17] = molecular target: Dual specificity protein kinase CLK4 (Homo sapiens) (UniProt Q9HAZ1); experiment: qHTS Assay for Inhibitors of CDC-like Kinase 4 (ADP-FP Assay) (AID 1795);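 note: recombinant human CLK4 phosphorylating RS repeat peptide at 1 µM ATP; % is set by controls: 0 for no effect and ±100 for the full control effect; nearly all actives have a fitted effect of over 60% in size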
# Method in brief: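 Kinase activity was followed as ADP output, converted from fluorescence polarization with a calibration curve. Reactions ran one hour at low ATP (1 uM) with RS peptide substrate.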
# [18] = molecular target: Ubiquitin carboxyl-terminal hydrolase 1 (Homo sapiens) (UniProt O94782); experiment: Inhibitors of USP1/UAF1: Pilot qHTS (AID 504865);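 note: rhodamine fluorescence freed from ubiquitin-rhodamine substrate followed over time; top concentration of the series differs between compounds; % is set by controls: 0 for no effect and ±100 for the full control effect; nearly all actives have a fitted effect of over 35% in size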
# Method in brief: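 Enzyme-free wells gave the negative control, while test wells held 1nM USP1/UAF1 preincubated with compound for 15 min at room temperature. Ub-Rho at 150nM final started the reaction, and fluorescence at 480/540 nm was recorded kinetically.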
# [19] = molecular target: Cytochrome P450 3A4 (Homo sapiens) (UniProt P08684); experiment: qHTS Assay for Activators of Cytochrome P450 3A4 (AID 885); note: nearly all actives have a fitted effect of over 65% in size
# Method in brief: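 Quantitative HTS format: compounds preincubated with 20nM human CYP3A4 and Luciferin-PPXE substrate at KM, reaction started by NADPH regeneration, stopped after 60 min, luciferase luminescence read 20 min later.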
# [20] = measured here: cell count channel max response
# [21] = measured here: lipid channel max response
# Glucocorticoid receptor (Homo sapiens), sequence (P04150 whole entry, looked up, the tested form may be a part): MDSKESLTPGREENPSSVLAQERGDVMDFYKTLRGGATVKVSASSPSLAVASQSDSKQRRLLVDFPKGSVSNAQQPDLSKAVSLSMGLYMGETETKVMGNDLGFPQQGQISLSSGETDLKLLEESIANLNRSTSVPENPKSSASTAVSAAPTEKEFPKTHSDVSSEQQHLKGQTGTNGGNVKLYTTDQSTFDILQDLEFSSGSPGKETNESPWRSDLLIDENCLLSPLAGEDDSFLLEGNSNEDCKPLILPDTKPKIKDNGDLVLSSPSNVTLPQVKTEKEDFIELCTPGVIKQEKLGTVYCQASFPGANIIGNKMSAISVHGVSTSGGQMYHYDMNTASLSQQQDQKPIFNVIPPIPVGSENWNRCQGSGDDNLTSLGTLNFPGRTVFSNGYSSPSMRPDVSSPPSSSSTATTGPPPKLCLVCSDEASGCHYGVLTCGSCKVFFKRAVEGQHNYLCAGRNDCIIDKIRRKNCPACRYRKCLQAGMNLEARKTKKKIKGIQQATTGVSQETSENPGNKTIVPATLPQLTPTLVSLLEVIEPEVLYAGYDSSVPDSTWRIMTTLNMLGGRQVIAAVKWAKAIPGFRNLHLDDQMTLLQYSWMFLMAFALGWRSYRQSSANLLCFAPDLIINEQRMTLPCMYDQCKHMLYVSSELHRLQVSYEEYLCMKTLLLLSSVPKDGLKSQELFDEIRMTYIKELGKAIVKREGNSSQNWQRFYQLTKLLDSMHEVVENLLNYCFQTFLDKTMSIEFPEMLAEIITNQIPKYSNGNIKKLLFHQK
# Cytochrome P450 3A4 (Homo sapiens), sequence (P08684 whole entry, looked up): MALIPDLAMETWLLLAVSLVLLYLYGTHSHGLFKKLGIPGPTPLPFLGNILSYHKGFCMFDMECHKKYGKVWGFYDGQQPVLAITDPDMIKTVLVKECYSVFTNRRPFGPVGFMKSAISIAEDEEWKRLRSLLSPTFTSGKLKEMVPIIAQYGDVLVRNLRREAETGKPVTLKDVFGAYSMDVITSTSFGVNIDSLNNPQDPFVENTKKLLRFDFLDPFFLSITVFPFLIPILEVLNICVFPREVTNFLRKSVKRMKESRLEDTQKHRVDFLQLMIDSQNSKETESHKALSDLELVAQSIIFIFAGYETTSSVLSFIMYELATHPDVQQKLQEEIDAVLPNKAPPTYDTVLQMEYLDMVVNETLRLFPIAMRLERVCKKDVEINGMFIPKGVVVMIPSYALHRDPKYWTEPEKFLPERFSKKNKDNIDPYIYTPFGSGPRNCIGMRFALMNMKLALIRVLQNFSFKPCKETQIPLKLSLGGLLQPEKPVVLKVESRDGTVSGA
# Dual specificity protein kinase CLK4 (Homo sapiens), sequence (Q9HAZ1 whole entry, looked up): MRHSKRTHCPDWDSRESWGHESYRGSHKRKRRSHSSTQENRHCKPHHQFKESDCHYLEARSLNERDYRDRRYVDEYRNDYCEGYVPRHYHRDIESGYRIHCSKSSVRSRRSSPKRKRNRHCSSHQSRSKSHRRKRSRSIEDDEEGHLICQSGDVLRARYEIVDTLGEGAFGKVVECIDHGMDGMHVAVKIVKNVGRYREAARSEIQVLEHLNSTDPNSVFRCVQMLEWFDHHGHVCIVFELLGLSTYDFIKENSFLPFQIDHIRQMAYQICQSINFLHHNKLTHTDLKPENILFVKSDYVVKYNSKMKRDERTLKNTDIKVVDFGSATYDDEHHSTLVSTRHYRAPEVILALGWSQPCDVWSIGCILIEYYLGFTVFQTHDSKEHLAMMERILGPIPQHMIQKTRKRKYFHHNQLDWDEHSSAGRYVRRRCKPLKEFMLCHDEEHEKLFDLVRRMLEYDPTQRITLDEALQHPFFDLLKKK
# Ubiquitin carboxyl-terminal hydrolase 1 (Homo sapiens), sequence (O94782 whole entry, looked up): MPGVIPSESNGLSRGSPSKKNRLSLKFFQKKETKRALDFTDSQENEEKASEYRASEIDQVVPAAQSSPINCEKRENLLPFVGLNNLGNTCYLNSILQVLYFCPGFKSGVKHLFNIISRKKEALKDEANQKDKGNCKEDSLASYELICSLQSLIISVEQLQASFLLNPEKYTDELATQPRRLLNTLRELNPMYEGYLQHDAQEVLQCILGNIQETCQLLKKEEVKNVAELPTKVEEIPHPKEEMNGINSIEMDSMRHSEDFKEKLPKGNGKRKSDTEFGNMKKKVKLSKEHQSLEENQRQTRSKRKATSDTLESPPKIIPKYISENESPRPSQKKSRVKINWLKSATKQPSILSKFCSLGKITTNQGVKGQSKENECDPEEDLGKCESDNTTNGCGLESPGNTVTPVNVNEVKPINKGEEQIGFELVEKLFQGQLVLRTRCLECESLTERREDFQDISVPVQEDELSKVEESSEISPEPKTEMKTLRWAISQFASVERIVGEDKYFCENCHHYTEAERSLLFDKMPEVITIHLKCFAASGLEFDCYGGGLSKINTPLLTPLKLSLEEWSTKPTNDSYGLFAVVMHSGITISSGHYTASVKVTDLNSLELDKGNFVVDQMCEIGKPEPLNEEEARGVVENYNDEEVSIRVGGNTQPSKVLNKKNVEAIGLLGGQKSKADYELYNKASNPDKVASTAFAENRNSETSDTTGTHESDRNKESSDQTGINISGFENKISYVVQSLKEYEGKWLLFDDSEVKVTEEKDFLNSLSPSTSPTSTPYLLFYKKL
# Rap guanine nucleotide exchange factor 3 (Homo sapiens), sequence (O95398 whole entry, looked up): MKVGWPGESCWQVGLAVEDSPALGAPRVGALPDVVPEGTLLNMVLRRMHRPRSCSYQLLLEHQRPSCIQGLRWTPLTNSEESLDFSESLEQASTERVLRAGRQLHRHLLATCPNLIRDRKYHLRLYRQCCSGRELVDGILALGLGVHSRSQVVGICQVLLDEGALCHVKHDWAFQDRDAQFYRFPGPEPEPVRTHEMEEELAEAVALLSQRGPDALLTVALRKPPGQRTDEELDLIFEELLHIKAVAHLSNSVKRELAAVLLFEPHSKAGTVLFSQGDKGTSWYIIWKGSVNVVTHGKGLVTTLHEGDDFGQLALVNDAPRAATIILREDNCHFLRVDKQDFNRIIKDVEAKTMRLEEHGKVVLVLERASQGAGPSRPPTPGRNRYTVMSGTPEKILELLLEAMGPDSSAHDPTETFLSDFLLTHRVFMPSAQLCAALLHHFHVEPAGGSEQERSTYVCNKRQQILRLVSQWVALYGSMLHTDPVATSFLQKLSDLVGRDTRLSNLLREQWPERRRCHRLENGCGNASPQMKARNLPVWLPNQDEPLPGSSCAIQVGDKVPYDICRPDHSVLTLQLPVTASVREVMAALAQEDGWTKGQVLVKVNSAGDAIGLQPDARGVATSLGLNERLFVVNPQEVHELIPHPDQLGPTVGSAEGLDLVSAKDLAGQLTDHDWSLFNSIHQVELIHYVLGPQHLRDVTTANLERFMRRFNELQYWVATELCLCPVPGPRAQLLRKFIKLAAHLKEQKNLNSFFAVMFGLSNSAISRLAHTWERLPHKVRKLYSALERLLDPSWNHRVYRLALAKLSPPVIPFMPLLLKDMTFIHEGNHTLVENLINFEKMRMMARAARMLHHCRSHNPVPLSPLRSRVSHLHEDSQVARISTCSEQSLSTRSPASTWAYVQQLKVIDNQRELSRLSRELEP
# Cytochrome P450 1A2 (Homo sapiens), sequence (P05177 whole entry, looked up): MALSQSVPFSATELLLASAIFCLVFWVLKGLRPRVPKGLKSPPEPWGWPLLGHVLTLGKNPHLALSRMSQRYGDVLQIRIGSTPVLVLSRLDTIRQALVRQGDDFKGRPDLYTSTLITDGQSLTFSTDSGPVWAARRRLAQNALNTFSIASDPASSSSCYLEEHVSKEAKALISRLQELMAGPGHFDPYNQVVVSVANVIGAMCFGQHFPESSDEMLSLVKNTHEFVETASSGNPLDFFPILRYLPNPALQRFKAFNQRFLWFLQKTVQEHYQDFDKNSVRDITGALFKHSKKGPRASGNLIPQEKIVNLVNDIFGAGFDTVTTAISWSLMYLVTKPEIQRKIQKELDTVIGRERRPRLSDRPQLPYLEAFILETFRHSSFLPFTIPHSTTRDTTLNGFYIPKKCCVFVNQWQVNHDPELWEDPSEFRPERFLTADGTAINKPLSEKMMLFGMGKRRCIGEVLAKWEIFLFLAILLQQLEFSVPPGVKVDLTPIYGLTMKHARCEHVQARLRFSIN
# Lysosomal acid glucosylceramidase (Homo sapiens), sequence (P04062 whole entry, looked up): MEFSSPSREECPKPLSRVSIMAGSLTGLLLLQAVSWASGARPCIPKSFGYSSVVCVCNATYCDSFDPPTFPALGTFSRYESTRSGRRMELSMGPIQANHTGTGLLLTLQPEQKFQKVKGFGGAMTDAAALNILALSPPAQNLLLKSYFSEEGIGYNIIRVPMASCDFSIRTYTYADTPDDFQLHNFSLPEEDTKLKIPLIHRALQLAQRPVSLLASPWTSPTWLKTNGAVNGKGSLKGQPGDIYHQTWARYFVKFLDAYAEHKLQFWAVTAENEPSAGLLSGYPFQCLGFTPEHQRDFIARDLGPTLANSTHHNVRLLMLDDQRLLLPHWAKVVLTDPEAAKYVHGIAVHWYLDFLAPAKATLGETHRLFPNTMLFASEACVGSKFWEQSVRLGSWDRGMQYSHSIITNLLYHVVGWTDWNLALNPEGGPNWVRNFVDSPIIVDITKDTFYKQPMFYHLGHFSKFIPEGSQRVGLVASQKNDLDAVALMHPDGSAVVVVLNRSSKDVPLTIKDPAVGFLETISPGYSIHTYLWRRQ
smiles,measurement,setting,value
Cc1cccc2c3c(ccc12)C1=C(C(=O)C3=O)C(C)CO1 (configuration not stated),Potency,[1],inactive
same,outcome,[2],inactive
same,"activity change, negative = inhibition",[3],8.95% (inactive)
same,max response,[3]; [20],9.52%
same,max response,[3]; [21],20.4%
same,Potency,[4],inactive
Nc1ncnc2c1nc(Br)n2C1O[C@H]2COP(=O)(O)O[C@@H]2C1O (some centres not stated),"activity change, negative = inhibition",[3],0.429% (inactive)
same,max response,[3]; [20],27.3%
same,max response,[3]; [21],29.9%
CN1CCN(c2ncc3nc(CCc4ccccc4)c(=O)n(C)c3n2)CC1,Potency,[5],> 11.4 µM (inactive)
same,"activity change, negative = inhibition",[6],14.9% (inactive)
same,Potency,[7],12.6 µM (active)
same,"activity change, negative = inhibition",[8],1.74% (inactive)
same,"activity, negative = inhibition",[9],-2.48% (inactive)
same,Potency,[10],> 9.22 µM (inactive)
same,Potency,[11],> 46 µM (inactive)
same,Potency,[12],inactive
same,Potency,[13],inactive
same,Potency,[14],inactive
same,"activity change, negative = inhibition",[3],3.14% (inactive)
same,max response,[3]; [20],18.8%
same,max response,[3]; [21],18.3%
same,Potency,[15],inactive
same,Potency,[16],inactive
same,Potency,[17],inactive
same,Potency,[18],inactive
C[C@@H](Oc1ccc(Oc2cnc3ccc(Cl)cc3n2)cc1)C(=O)O,"activity change, negative = inhibition",[3],-0.184% (inactive)
same,max response,[3]; [20],-7.54%
same,max response,[3]; [21],-6.55%
COc1ccc(-c2cc(=O)c3c(OC)c(OC)c(OC)c(OC)c3o2)cc1OC,Potency,[14],25.1 µM (active)
same,Potency,[19],inactive
same,Potency,[1],inactive
same,outcome,[2],inactive
same,"activity change, negative = inhibition",[3],-10.1% (inactive)
same,max response,[3]; [20],-11.8%
same,max response,[3]; [21],-19.5%
same,Potency,[18],inactive
C=CC(C1=CC(=O)C(OC)=CC1=O)c1ccccc1 (configuration not stated),Potency,[14],20 µM (active)
same,Potency,[19],inactive
same,Potency,[1],inactive
same,outcome,[2],inactive
same,"activity change, negative = inhibition",[3],-14.6% (inactive)
same,max response,[3]; [20],-0.41%
same,max response,[3]; [21],-12.3%
same,Potency,[4],inactive
COc1cc2c3cc1Oc1c(OC)c(OC)cc4c1[C@@H](Cc1ccc(O)c(c1)Oc1ccc(cc1)C[C@@H]3N(C)CC2)N(C)CC4,Potency,[7],inactive
same,Potency,[10],> 46 µM (inactive)
same,Potency,[11],> 46 µM (inactive)
same,Potency,[12],inactive
same,"activity change, negative = inhibition",[3],6.85% (inactive)
same,max response,[3]; [20],20.8%
same,max response,[3]; [21],29.4%
